In paper PMC5540273 (PLoS ONE, 2017):

What follows are molecules tested on PAK1. Details: concentration: 1 μM,replicates: in singlicate; n = 1.
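Note: KINOMEscan kinase panel screen.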

| Compound | %Inh [%] |
| --- | --- |
| COC(=O)Nc1nc2cc(Oc3ccc(NC(=O)Nc4cc(C(F)(F)F)ccc4Cl)cc3)ccc2[nH]1.Cl [GW697465] | 36 |
| CS(=O)(=O)c1cccc(CNc2nc(Nc3ccc4c(c3)[C@@H]3C[C@@H]4CNC3=O)ncc2C(F)(F)F)c1 | 5 |
| COc1cccc(C2=C(Nc3cccc(Cl)c3)C(=O)NC2=O)c1 [SB-341556] | 4 |
| Cc1ccc2c(-c3ccnc(Nc4ccc(C(F)(F)F)cc4)n3)cnn2n1 [GW819776] | 1 |
| CN1CCN(CCNc2nc3cc(Oc4ccc(NC(=O)Nc5cc(C(F)(F)F)ccc5F)cc4)ccc3[nH]2)CC1.Cl.Cl [GW768504] | 0 |
| COc1cc2c(Nc3ccc(NC(=O)c4ccccc4)cc3)ncnc2cc1OCCCN1CCOCC1 [GSK301329] | 0 |
| COc1cccc(OC)c1C(=O)Nc1cccc(-c2nn3ccccc3c2-c2ccnc(Nc3cccc(F)c3)n2)c1 [GSK361065] | 6 |
| Cc1cccc(-c2nc(Nc3ccncc3)c3sccc3n2)n1 [GW869641] | 15 |
| C[C@@H](Oc1cc(-n2cnc3cc(-c4cnn(C)c4)ccc32)sc1C(N)=O)c1ccccc1Cl [GSK580432] | 0 |
| Cn1ccc2ncnc(Oc3ccc(NC(=O)Nc4cnn(C(C)(C)C)c4)c(Cl)c3)c21 | 13 |
| Cn1ccc2ncnc(Oc3ccc(NC(=O)Nc4ccnc(C(F)(F)F)c4)c(Cl)c3)c21 | 23 |
| C[C@@H](Oc1cc(-n2cnc3cc(-c4ccncc4)ccc32)sc1C(N)=O)c1ccccc1Cl [GSK479719] | 21 |
| c1ccc(Oc2ccc(Nc3ccnc4ccc(-c5ccccn5)cc34)cc2)cc1 [GW407034] | 20 |
| COC(=O)c1cccc(NC(=O)NC2CCN(c3ccnc(NCc4ccc(F)cc4)n3)CC2)c1 [GSK1379860] | 0 |
| COc1cccc(CNC(=O)NC2CCN(c3ccnc(Nc4cc(OC)c(OC)c(OC)c4)n3)C2)c1 (stereo not shown) [GSK1379765] | 0 |
| Cn1ccc2ncnc(Oc3ccc(NC(=O)Nc4cccc(C(F)(F)F)c4)c(Cl)c3)c21 | 10 |
| O=C(NCC1CC1)c1ccc(-c2cc(C(=O)NC3CC3)ccc2F)cc1 [GW810445] | 0 |

| Compound | %Inh [%] |
| --- | --- |
| O=c1[nH]cc(-c2ccc(O)cc2)c2sc(-c3ccncc3)cc12 [GSK1033723] | 14 |
| Cn1ccc2ncnc(Oc3ccc(NC(=O)Nc4cncc(C(F)(F)F)c4)c(Cl)c3)c21 | 25 |
| Cc1ccc(Nc2ccnc(Nc3ccc4c(c3)CS(=O)(=O)C4)n2)cc1O.Cl [GW579362] | 26 |
| N#Cc1cccc(C(=O)NC2CCN(c3ccnc(Nc4ccc(F)cc4)n3)C2)c1 (stereo not shown) [GSK1379708] | 0 |
| C[C@@H]1CNc2c(sc3ccc4nc(-c5ccc(O)cc5)ccc4c23)C(=O)N1 | 20 |
| C[C@@H]1CNc2c(sc3ccc4nc(-c5ccncc5)ccc4c23)C(=O)N1 | 0 |
| Cl.Nc1n[nH]c2cc(-c3ccccn3)ccc12 [GSK2189892] | 9 |
| CCNCC(Cc1ccccc1)NC(=O)c1cc(Br)c(-c2ccnc3[nH]ccc23)s1.Cl.Cl (stereo not shown) [GSK1383280] | 26 |
| CN(c1ccc2c(c1)nc(NCc1ccc(F)cc1)n2C)c1ccnc(Nc2ccc(CS(C)(=O)=O)cc2)n1.Cl [GW813244] | 10 |
| COc1cc2ncn(-c3cc(OCC4CCCCC4)c(C(N)=O)s3)c2cc1OC [GSK204559] | 9 |
| O=C(Nc1ccc(Oc2ccc3nc(NC(=O)C4CC4)cn3n2)c(F)c1)c1cccn(-c2ccccc2)c1=O | 0 |
| Cl.Cl.NC[C@H](CC1CCCCC1)NC(=O)c1ccc(-c2ccnc3[nH]ccc23)s1 [GSK1581428] | 22 |
| CSc1nccc(-c2c(-c3ccc(F)cc3)ncn2CCCN2CCOCC2)n1.Cl [SB-217146] | 3 |
| CCOC(=O)N1CCC(n2cnc(-c3ccc(F)cc3)c2-c2ccnc(N)n2)CC1 [SB-219952] | 3 |
| CS(=O)(=O)Nc1ccc(-c2ccnc3[nH]ccc23)cc1 [GSK993273] | 26 |
| O=C(Nc1cccc(C(F)(F)F)c1)c1cccc(Oc2ccc3nccn3n2)c1 | 0 |
| O=C(NOCC1CC1)c1cc(Br)c(F)c(F)c1Nc1ccc(I)cc1Cl | 2 |
